From PubChem BioAssay
Beta cell apopt: inhibitors of cytokine-induced beta cell apoptosis, primary screen, luminescence; AID 435005, 2010; 0.8% of 300,000 active; protection from apoptosis, % (no concentration beside the values); INS-1E cytokine-induced death, ATP luminescence, 48 h; percent of positive-control rescue, neutral wells zero;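 active = Every replicate reaches about 75%, or at least half do and their mean reaches it too, limit read from the data; inconclusive = At least half of replicates reach the limit but their mean does not; inactive = Under half of replicates reach the limit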;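 note: higher means more ATP so stronger rescue from cytokine killing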
Calb FLC: C. albicans growth inhibition with fluconazole, primary screen, CaCi-2 strain, Alamar Blue fluorescence; growth inhibition, % (test concentration not listed); C. albicans CaCi-2 (fluconazole-resistant clinical isolate) + fluconazole, 48 h; 0.57% of 300,000 active;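 active = growth inhibition above about 58% in most replicates, limit read from the data, passing the limit was not always enough; inconclusive = exactly half the replicates above a set limit; inactive = most replicates below a set limit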;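 note: all wells also contain fluconazole at 8 µg/ml as a sub-toxic cotreatment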
MPTP block: mitochondrial permeability transition pore inhibitors, primary screen, biochemical, isolated mouse mitochondria, absorbance. inhibition, % at 10 µM. AID 602449, 2012. Ca2+ swelling absorbance, 30 min. 1.4% of 360,000 active;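 active = inhibition of 50% or more, scaled per plate between neutral and stimulator controls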
SKKanGAS inh: S. pyogenes SKKanGAS growth inhibitors in kanamycin, primary screen, streptokinase expression inhibitor project, SKKanGAS strain, BacTiter-Glo luminescence | inhibition, % at 7.5 µM | 6 h | AID 1662, 2009 | 1.3% of 300,000 active;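 active = mean replicate score, as percent of positive control median, at least 50; inconclusive = mean below 50 but one replicate at or above 50; inactive = mean and every replicate below 50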;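 note: strain carries kanamycin resistance gene driven by streptokinase promoter and grows in 40 µg/ml kanamycin; loss of luminescence reflects streptokinase promoter inhibition or plain growth inhibition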
Mdm2-MdmX inh: inhibitors of human Mdm2-MdmX association, primary screen, cell-based, luminescence, split luciferase, SaOS-2, uHTS; SaOS-2 split-luciferase Mdm2/MdmX complementation; inhibition, % at 8 µM; 3% of 330,000 active;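 active = inhibition of at least 50% at 8 µM in the primary screen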
CSC inhib: cancer stem cell viability inhibitors, primary screen, luminescence; cancer stem cell-like cells viability; inhibition, % at 7.5 µM; 1.1% of 300,000 active; in the data active = inhibition above about 75%; inconclusive = no clear call, values can overlap the other calls; tested in HMLE shEcad cells
Of the large screens only hits and unclear results are named; the others gave an inactive call. Only some compounds are listed: those with a hit (about 5.4% of all), similar ones and a draw of the others.

C=C1CCC[C@]2(C)C[C@H]3OC(=O)C(CNC(CC)CO)[C@H]3CC12 (some centres not stated)	none
COC(=O)c1ccccc1NC(=O)CSc1nnc(-c2ccncc2)o1	none
Cc1c(C(=O)Nc2ccc(-c3nnc4n3CCCCC4)cc2)oc2c1ccc1ccccc12	CSC inhib 117
Oc1ccc(-c2cnc(-c3ccc(O)cc3)nc2)cc1	CSC inhib 98
C/C(NC(=O)c1ccccc1F)=C1\C(=O)C[C@@H]2[C@H]1C2(C)C	none
CCC(C)n1cnc2c(c1=O)c1nc3ccccc3nc1n2Cc1ccc(OC)cc1 (configuration not stated)	Calb FLC 98
O=c1c2cc(N3CCOCC3)ccc2[nH]c(=S)n1CCc1ccccc1	SKKanGAS inh 84
Fc1ccc(-c2cc(-c3nnc4n3CCCCC4)c3ccccc3n2)cc1	Beta cell apopt 97, Calb FLC inconclusive
Cc1ccc(CN2C(=O)c3ccccc3NC2c2cc(Br)ccc2O)cc1 (configuration not stated)	SKKanGAS inh 104, CSC inhib 110
Cc1ccc(-c2nn(-c3ccccc3)cc2C(=O)Nc2ccc(C)c(S(=O)(=O)N3CCOCC3)c2)cc1	none
O=C(O)C1CCCN1c1nc(C(F)(F)F)nc2ccccc12 (configuration not stated)	none
CC(=O)CSc1nc2ccc(Nc3nc(N4CCOCC4)nc(N4CCOCC4)n3)cc2s1	none
CC(C)c1nc(N2CCN(C(=O)c3ccco3)CC2)c2c3c(sc2n1)CCCC3	Calb FLC 89
CCc1nc(N2CCCCC2C)c2oc3ccccc3c2n1 (configuration not stated)	CSC inhib 102
C=C1CCC2C(C)(C)[C@@H](O)CC[C@@]2(C)[C@@H]1COc1ccc2ccc(=O)oc2c1 (some centres not stated)	SKKanGAS inh 52
COc1ccccc1CCNC(=O)C1CCC(=O)N(C2CCCCCC2)C1 (configuration not stated)	none
Cc1ccc(C)c(NC(=O)c2cc(-c3ccccc3)nn2-c2ccccc2)c1	CSC inhib 89
Nc1ccc2c(c1)Oc1ccccc1C=C2	CSC inhib 110
COc1ccc(NC(=O)N2CCCc3ccccc32)cc1	none (no result: CSC inhib)
Cc1cc(C)n(CC(O)Cn2c3ccc(Cl)cc3c3cc(Cl)ccc32)c(=O)n1 (configuration not stated)	none
Cc1ccc(CNC(=S)Nc2ccc(NS(=O)(=O)c3ccc(C)cc3)cc2)cc1	SKKanGAS inh 56
Cc1nn(C)c(C)c1/C=C(\C#N)S(=O)(=O)c1ccc(F)cc1	none (no result: Beta cell apopt, Calb FLC, SKKanGAS inh, Mdm2-MdmX inh, CSC inhib)
O=C(NC1CCCCC1)C(=O)N(Cc1cccnc1)C(C(=O)NCc1ccco1)c1ccccc1 (configuration not stated)	none (no result: MPTP block)
CC(C)CNC(=O)C1(C)CCCN1Cc1ccccc1OC(F)F (configuration not stated)	none (no result: Beta cell apopt, Calb FLC, SKKanGAS inh, Mdm2-MdmX inh, CSC inhib)
CC(C)(C)C(=O)N1N=C(c2ccc(NS(C)(=O)=O)cc2)CC1c1cccs1 (configuration not stated)	SKKanGAS inh 50
CC(C)OCCCN(C)C1CCN(S(=O)(=O)c2csc(C(N)=O)c2)CC1	none
COc1ccc(-c2nnc3n(CCc4ccccc4)c(=O)c4ccccc4n23)cc1OC	none
Oc1ccc(/C=N/n2c(COc3ccccc3)n[nH]c2=S)cc1O	Calb FLC 77
CCC(C)NC(=O)CSC1=Nc2ccccc2C2=NC(CC(=O)NCc3ccccc3)C(=O)N12 (configuration not stated)	none
N=c1ccn(Cc2ccc(Cl)cc2Cl)cc1	Beta cell apopt 103
C#CCN(C(=O)c1cc(COc2cccc(C(F)(F)F)c2)on1)C1CCCCC1	Beta cell apopt 104
O=C(O)c1ccc(/C=C2\SC(=S)N(Nc3ccccc3)C2=O)cc1	Beta cell apopt 91
CCNC(=O)N(C(=O)NCC)n1c(C)nnc1C	none
O=C(O)c1ccccc1C(=O)Nc1ccc(Oc2cccc3ccccc23)cc1	none (no result: Beta cell apopt, Mdm2-MdmX inh, CSC inhib)
O=C(Nc1cccc(-c2cn3c(n2)SCC3)c1)c1ccc(Br)o1	Calb FLC 121 (no result: SKKanGAS inh)
Cc1ccc(-c2nc(CS(=O)CC(=O)NCc3ccc4c(c3)OCO4)c(C)o2)cc1 (configuration not stated)	CSC inhib 76
O=S(=O)(Nc1ccc2ccccc2c1)c1ccccc1	none
Cc1ccc(-c2nc3ncccc3o2)cc1NC(=O)COc1ccccc1	Calb FLC inconclusive
COc1ccc(C(=O)N/N=C/c2ccccn2)cc1OC	Calb FLC inconclusive
CN(C)C(CNS(=O)(=O)c1ccc2ccccc2c1)c1ccccc1 (configuration not stated)	CSC inhib 82
O=C(Cn1cncc1-c1ccc([N+](=O)[O-])cc1)Nc1cccc2ccccc12	none (no result: Mdm2-MdmX inh)
O=C(/C=C/NNC(=O)c1ccccc1)c1ccc(Br)cc1	none
O=C(N/N=C\c1cc(Cl)ccc1O)c1ccc(S(=O)(=O)N2CCCCC2)cc1	Beta cell apopt 97, Calb FLC 92, SKKanGAS inh 121
Fc1ccccc1CNc1ccc(Cl)c(Cl)c1	SKKanGAS inh 56.2
CCN1CCN(CCCOc2ccc(-c3ccccc3)cc2)CC1	CSC inhib 125 (no result: MPTP block)
O=[N+]([O-])c1ccc(N/N=C/c2c[nH]c3ccccc23)cc1	CSC inhib 96
O=c1cc(O)c(-c2ccccc2)c(Cl)[nH]1	none (no result: CSC inhib)
COc1cccc(Nc2nc(-c3cccs3)nc3ccccc23)c1	CSC inhib 89
Cc1cccc(S(=O)(=O)N2CN(Cc3ccco3)c3nc4ccccc4nc32)c1	none
O=C(Nc1cccnc1)c1cc(F)c(F)cc1Cl	none
CCCCOC(=O)CSc1nc(N)c(C#N)c(-c2ccc(OCC)cc2)c1C#N	none
Cc1nn(C)cc1C1C(C#N)=C(N)N(c2ccc(F)c([N+](=O)[O-])c2)C2=C1C(=O)CCC2 (configuration not stated)	none
CN(C)CCCN(C(=O)c1ccc(S(=O)(=O)N2CCCCC2)cc1)c1nc2cc3c(cc2s1)OCO3	none
Cn1c(C(=O)NCC2CCCO2)cc2oc3ccccc3c21 (configuration not stated)	none
O=S(=O)(Nc1ccc2oc(-c3ccccc3)nc2c1)c1ccccc1	none
CCC1=NN(C(=O)c2ccc(Cl)cc2)C(O)(c2ccc(C)cc2)C1 (configuration not stated)	CSC inhib 99
CNC(=S)N/N=C/c1ccc(-c2ccc(Cl)c([N+](=O)[O-])c2)o1	Calb FLC 84.7
CCOc1ccc(CN2CCN(c3cc(C)nc4c5c(C)cc(C)nc5nn34)CC2)cc1	none (no result: Beta cell apopt, MPTP block, Mdm2-MdmX inh, CSC inhib)
COC(=O)c1ccccc1NC(=S)NC(NC(=O)COc1ccccc1)C(Cl)(Cl)Cl (configuration not stated)	none
Cc1cccc(Nc2nc(-c3ccc(F)c(C)c3)cs2)n1	SKKanGAS inh 72
COc1ccccc1Cn1nnc2c(=O)[nH]c(C3CCN(C(=O)c4ccccc4Cl)CC3)nc21	SKKanGAS inh 91
O=C(Nc1nnc(C2CC2)s1)c1cc(-c2ccccc2)nn1-c1ccccc1	SKKanGAS inh 73
